Screening data: PubChem BioAssay, National Center for Advancing Translational Sciences (NCATS)
Sampled rows, rich in hits. Any-hit rate of the full collection: about 7.5%.
NPC1 promoter act: NPC1 promoter activation | 320,000 compounds, 2.4% hits | Huh7 NPC1 promoter luciferase reporter, 24 h | Potency, µM (series often up to 9.22 µM), usual class: activators; further: nearly all actives have a fitted effect of over 60% in size
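Quantitative HTS used a cell-based reporter: Huh7 cells stably bearing the NPC1 promoter upstream of luciferase were treated with compounds for 24 h, and promoter activation was read as luminescence.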
SMN2 splice enh: enhancers of SMN2 splice variant expression; HEK293 SMN2-luciferase splicing reporter, luminescence, 30-36 h; 210,000 compounds, 2.8% hits; AID 1458; Potency, µM (titrated, usually from 46.1 µM), usual class: activators; further: nearly all actives have a fitted effect of over 55% in size
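qHTS luciferase splicing reporter: luminescence rises when SMN2 exon 7 is included in transfected HEK293 cells. Compound exposure lasted 30-36 h at 37C, with 4.5 mM final sodium butyrate as control, followed by a ONE-Glo read.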
Luc counter: counter-screen: inhibitors of Kinase-Glo firefly luciferase; Q27757; Kinase-Glo luciferase, ATP luminescence, 8 min; Potency, µM (doses to about 38.3 µM), hits mostly inhibitors; 200,000 compounds, 0.28% hits; further: nearly all actives have a fitted effect of over 60% in size
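Light output from Kinase-Glo luciferase with luciferin and 10 uM ATP in 50 mM imidazole pH 7.2, KCl, MgCl2, Tween 20, BSA; compound pin-delivered, 8-min ambient incubation, then luminescence read.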
FLuc counter: firefly luciferase modulation, counter-screen for miR-21 project; 360,000 compounds, 6.9% hits; purified FLuc, Km substrates, luminescence inhibition; Potency, µM (series often up to 57.5 µM), usual class: inhibitors; P08659; further: nearly all actives have a fitted effect of over 55% in size
Target sequence (P08659 whole entry, looked up): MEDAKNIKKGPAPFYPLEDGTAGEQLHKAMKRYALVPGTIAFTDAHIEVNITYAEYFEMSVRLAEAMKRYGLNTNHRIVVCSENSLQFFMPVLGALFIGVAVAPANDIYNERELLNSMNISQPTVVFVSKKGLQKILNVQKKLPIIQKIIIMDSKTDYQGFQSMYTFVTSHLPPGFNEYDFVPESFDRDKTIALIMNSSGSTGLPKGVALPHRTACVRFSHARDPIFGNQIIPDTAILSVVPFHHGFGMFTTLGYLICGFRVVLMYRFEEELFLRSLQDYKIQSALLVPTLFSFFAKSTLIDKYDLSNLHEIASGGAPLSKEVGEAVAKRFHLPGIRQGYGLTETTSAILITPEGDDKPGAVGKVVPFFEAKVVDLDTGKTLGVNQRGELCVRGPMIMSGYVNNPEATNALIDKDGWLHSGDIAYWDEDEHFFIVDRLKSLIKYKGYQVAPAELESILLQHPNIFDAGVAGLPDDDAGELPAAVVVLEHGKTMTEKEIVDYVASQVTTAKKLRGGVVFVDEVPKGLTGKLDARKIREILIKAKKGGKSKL
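Purified P. pyralis luciferase, 10 nM final, with Km-level 10 uM D-luciferin and 10 uM ATP in 50 mM Tris acetate pH 7.5, 10 mM Mg acetate, 0.01% Tween-20, 0.05% BSA; 6-point qHTS titration about 60 µM downward; luminescence read.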
ELG1 genotoxic: induces genotoxicity in HEK293T cells with luciferase-tagged ELG1; HEK293T ELG1-luciferase reporter, luminescence, 16 h; Potency, µM (series often up to 46 µM), hits mostly activators; 330,000 compounds, 1.3% hits; AID 504466; further: nearly all actives have a fitted effect of over 60% in size
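Screening used a luciferase reporter fused to human ELG1 in HEK293T cells. Luminescence was read on a CCD plate imager after 16 hr exposure and 30 min ONE-Glo incubation.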
Rab9 promoter act: activators of Rab9 promoter; AID 485297; Huh7 Rab9 promoter-luciferase reporter, luminescence, 24 h; 320,000 compounds, 2.8% hits; Potency, µM (titrated, usually from 9.22 µM), actives largely listed as activators; further: nearly all actives have a fitted effect of over 60% in size
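Luminescence from Amplite-detected luciferase (10 minutes, ambient) reports Rab9 promoter activation. Before that, stable Rab9-luciferase Huh7 cells (1500/well, reduced-serum OP-MEM I plus 10% FBS) were exposed to compound for 24 hours at 37C.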
Hits are given with their value; i = inactive; ? = inconclusive; nt = no result given; [ ] = another dose, or the depositor's remark. The call rests on the fitted dose curve; in most records, active means well fitted curve in the direction sought with a large enough effect; inconclusive means small, poorly fitted or top-dose-only effect, or another doubt; inactive means no such curve, though single readings can be large; an effect the other way counts as inactive or inconclusive.

SMILES	NPC1 promoter act	SMN2 splice enh	Luc counter	FLuc counter	ELG1 genotoxic	Rab9 promoter act
O=C(Nc1ccc(Cl)cc1Cl)c1ccc2ncsc2c1	2.2µM	nt	nt	2.7µM	?	2.2µM
O=[N+]([O-])c1ccc(/C=N/Nc2ncc(-c3ccccc3)cn2)cc1	i	i	i	i	i	i
CC1CCN(C(=O)CSc2nc3ccccc3nc2Cc2ccccc2)CC1	nt	nt	nt	i	nt	nt
COC(=O)c1cnc(SCC(=O)c2ccccc2)n1C	1µM	nt	nt	3.38µM	?	1.12µM
Cc1ccc(-c2cc(C(=O)NCc3cccnc3)no2)cc1	?	i	i	11µM	13µM	?
CCOC(=O)C1=CC[C@H]2c3c(c4ccccc4n3C)C(=O)C1N2Cc1ccccc1	nt	nt	nt	nt	i	nt
CN(C)Cc1ccccc1-c1nc(N(C)Cc2ccco2)c2ccccc2n1	nt	i	i	nt	nt	nt
CC(C)(C)N/C=C(\C#N)S(=O)(=O)c1ccc(Br)cc1	i	nt	nt	i	i	i
CCOC(=O)C1(Cc2ccccc2C)CCCN(C(=O)c2ccc(OC)o2)C1 (stereo unspecified)	i	nt	nt	i	i	i
Cc1ccnc(SCC(=O)c2ccc(Br)cc2)c1C#N	3.5µM	14µM	i	21µM	i	2.8µM
CCc1ccc(NC(=O)C2CCN(S(=O)(=O)c3ccc4[nH]c(=O)ccc4c3)CC2)cc1	i	nt	nt	i	?	i
COc1ccc(Cl)cc1NC(=O)c1noc2c1CCc1ccccc1-2	nt	i	nt	i	nt	nt
COc1ccc(/C=C/C(=O)c2cccs2)c(OC)c1	nt	nt	i	nt	nt	nt
CCOc1ccc(OCC)c(NC(=O)C(NS(=O)(=O)c2ccc(Br)s2)c2ccccc2)c1 (stereo unspecified)	nt	i	nt	i	nt	nt
CCN1/C(=C/C=C/c2sc3ccccc3[n+]2CC)Sc2ccccc21	i	nt	nt	21µM	?	i
Cc1ccc(NC(=S)Nc2cccc(-c3n[nH]c(=S)o3)c2)cc1	i	nt	nt	17µM	i	?
CCOc1cc(C2NN=C(c3ccccc3)S2)ccc1OCc1ccccc1Cl (stereo unspecified)	?	i	i	7.6µM	?	?
CC(/C=C1\SC(=S)N(CCCC(=O)Nc2ccc(C(=O)O)c(O)c2)C1=O)=C\c1ccccc1	i	35µM	i	11µM	?	?
CC(C)C(=O)Nc1nnc(CCc2ccccc2)s1	i	nt	nt	i	i	i
CC1(C)O[C@@H]2[C@@H](O1)C(c1ccccc1)(c1ccccc1)OP(=O)(O)OC2(c1ccccc1)c1ccccc1	nt	i	i	nt	nt	nt
O=C(Nc1ccc(F)cc1F)c1ccc(-n2cnc3cccnc32)cc1	nt	nt	nt	i	nt	nt
COc1cccc(C(=O)OCC(=O)NCCNC(=O)COC(=O)c2cccc(OC)c2OC)c1OC	i	nt	nt	i	i	i
CC(C)Oc1ccc(C(=O)Nc2ccc3c(c2)n(C)c(=O)n3C)cc1	i	nt	nt	12µM	23µM	i
O=C(c1ccc2nc(Cc3ccccc3F)oc2c1)N1CCCC1	2.82µM	nt	nt	9.53µM	10.3µM	1.26µM
O=C(Nc1cccc(-c2nc3ccccc3[nH]2)c1)c1c(F)cccc1F	nt	i	nt	12µM	nt	nt
SMILES	NPC1 promoter act	SMN2 splice enh	Luc counter	FLuc counter	ELG1 genotoxic	Rab9 promoter act
COc1ccc(S(=O)(=O)Nc2cccc(-c3ccc(N4CCCCCC4)nn3)c2)cc1F	nt	nt	nt	5.36µM	nt	nt
Cn1c(SCC(=O)N2CCc3ccccc32)nc2cccnc21	i	i	i	i	i	i
CCOC(=O)C1CCN(c2nc(-c3ccc(Br)cc3)cs2)CC1	nt	nt	nt	i	nt	nt
COc1cccc(-c2nc3sc4c(c3c(=O)[nH]2)CCCCC4)c1	?	0.891µM	i	0.151µM	?	?
COc1ccc(CCCc2nc3ccccc3[nH]2)cc1	i	nt	nt	?	i	i
O=C(Nc1nc2ccccc2[nH]1)c1ccccc1O	1.8µM	nt	nt	2.7µM	?	0.89µM
OCc1cc(Br)ccc1OCc1nc2ccccc2s1	3.2µM	nt	nt	5.4µM	?	2.8µM
CCOC(=O)[C@@H]1[C@H]2COc3ccccc3[C@H]2N2C(=O)N(c3ccc(Cl)cc3)C(=O)[C@@]12C	i	nt	nt	i	i	i
COc1ccc(CCNC(=O)c2ccc3c(c2)nc2n3CCC(C)C2)cc1OC (stereo unspecified)	nt	nt	nt	i	nt	nt
C=CCOc1ccc2nc(NC(=O)OC)[nH]c2c1	i	11µM	i	?	9.2µM	i
Fc1ccc2nc(Nc3nc4cc5c(cc4s3)OCO5)sc2c1	2.5µM	11µM	i	6µM	13µM	2µM
CC1=C/C(=C(/c2cc(C)c(O)c(Br)c2)c2ccccc2S(=O)(=O)O)C=C(Br)C1=O	i	nt	nt	15µM	i	i[1.84 µM]
CC(C)CC1NC(=O)N(CC(=O)Nc2cc(S(=O)(=O)N3CCOCC3)ccc2Cl)C1=O (stereo unspecified)	nt	nt	nt	nt	i	nt
Cc1cnc(NC(=O)c2sc3ccccc3c2Cl)s1	?	1µM	i	0.301µM	0.651µM	?
Cc1ccc(CC2CC(=O)N(c3ncccn3)C2=O)cc1 (stereo unspecified)	i	nt	nt	i	i	i
Nc1ccc(S(=O)(=O)NC2(C(F)(F)F)NC(=O)N(Cc3ccccc3)C2=O)cc1 (stereo unspecified)	i	nt	nt	i	i	i
COc1ccc(NC(=O)c2ccccc2NC(=O)c2ccco2)c(OC)c1	i	i	i	19µM	i	i
O=C(N/N=C/c1ccc2cccc(OCc3ccccc3)c2n1)c1ccc(Br)cc1	i	i	i	2.7µM	i	i
O=C1CC2C(CC(OC(=O)c3ccc(-c4ccccc4)cc3)C2CO)O1 (stereo unspecified)	i	?	i	12µM	?	?
COc1ccc(OCc2csc(N)n2)cc1	?	13µM	i	?	?	2.8µM
CCC(=O)Nc1cccc(NC(=S)NC(=O)c2ccc(Cl)cc2Cl)c1	?	i	i	?	i	?
Nc1ncc(S(=O)(=O)NCc2cccc(Cl)c2)cn1	nt	nt	nt	i	nt	nt
O=C(COc1ccccc1Cc1ccccc1)Nc1cccnc1	i	nt	nt	nt	i	i
COc1cc(SC)ccc1C(=O)Nc1ccc(C)cc1	?	nt	i	1.9µM	?	3.5µM
COc1ccc2c(c1)CC(C(=O)N1CCC(C(N)=O)CC1)CO2 (stereo unspecified)	nt	nt	nt	i	nt	nt
SMILES	NPC1 promoter act	SMN2 splice enh	Luc counter	FLuc counter	ELG1 genotoxic	Rab9 promoter act
COc1ccc(NC(=O)c2ccc(NC(=O)CSc3nccc(=O)[nH]3)cc2)cc1	i	nt	nt	15µM	i	i
CC(C)(C)c1ccc(COC(=O)CN2C(=O)NC3(CCCC3)C2=O)cc1	i	nt	nt	i	i	i
Cc1cc(C)nc(N/N=C/c2ccc(N3CCOCC3)cc2)n1	i	i	i	i	i	i
CCOc1ccccc1/C=N/NC(=O)c1cccc(S(=O)(=O)N2CCOCC2)c1	i	i	i	i	i	i
CCOC(=O)c1cc2c(nc1N)CCCC2	i	nt	nt	i	i	i
COc1ccc(Nc2nnc(-c3ccc(O)cc3)c3ccccc23)cc1	i	i	i	24µM	?	i
Cc1ccccc1Nc1c(-c2cccnc2)nc2ccc(Br)cn12	i	i	i	i	i	i
COc1cc(SC)ccc1C(=O)Nc1ccc(S(=O)(=O)N2CCCC2)cc1	i	i	i	i	i	i
CCCOc1ccc(C(=O)NNC(=S)NC(=O)c2cc(-c3ccc(Cl)cc3)nc3ccccc23)cc1	i	i	i	?	i	i
Cc1ccc(C(=O)Nc2ccc(O)c(C(=O)O)c2)o1	i	i	i	?	i	i
